A selection: hits, their analogues and other compounds. The true share with any hit is near 7.8%.
Hedgehog inh = Sonic Hedgehog pathway inhibition; Shh-LIGHT2 Gli-luciferase reporter, 30 h; inhibition, % (test concentration not listed); 2.1% of 22,000 active; AID 2313;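 active = mean inhibition across valid replicates above about 65%, limit read from the data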;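 note: pathway switched on by Shh-conditioned medium diluted 1 in 25 in low serum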
MITF inhib = MITF inhibition; TRPM1 promoter luciferase, luminescence, 24 h; inhibition, % (test concentration not listed); 0.28% of 37,000 active; AID 2240; in the data active = inhibition above about 85%;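 note: human melanocyte line stably carrying TRPM1 promoter luciferase reporter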
NOMO-1 viab = STK33 inhibitor candidate reducing NOMO-1 cell viability | inhibition, % (no concentration beside the values) | NOMO-1 AML viability, CellTiter-Glo luminescence, 72 h | AID 2330 | 7.5% of 37,000 active; in the data active = inhibition above about 80%
Starred values were filed as active, the others as inactive; ? = inconclusive; nt = not tested or not shown.

SMILES	Hedgehog inh	MITF inhib	NOMO-1 viab
Cc1ccc(C)c(C(Nc2ccccn2)c2cc(Cl)c3cccnc3c2O)c1 (configuration not stated)	nt	68	113*
Cc1cccc(-c2nnc(SCC(=O)Nc3ccc(Br)cc3C(C)C)n2C)c1	nt	-10	-13
C[C@@H]1CN([C@H](C)CO)C(=O)Cc2cc(NS(=O)(=O)c3ccc(F)cc3)ccc2O[C@@H]1CN(C)S(C)(=O)=O	-4	-2	10
CC(=O)Nc1c(O)nc(SCC(=O)N2CCN(c3ccc(F)cc3)CC2)[nH]c1=O	nt	-6	-21
O=C(COc1ccc(Cl)cc1Cl)Nc1ccc(O)c(-c2nc3ccccc3s2)c1	nt	15	103*
C[C@H]1CN([C@@H](C)CO)C(=O)Cc2cc(NS(=O)(=O)c3ccc(F)cc3)ccc2O[C@H]1CN(C)CC1CCCCC1	-16	1	115*
C[C@@H]1CN([C@@H](C)CO)C(=O)Cc2cc(NS(=O)(=O)c3cccs3)ccc2O[C@@H]1CN(C)Cc1ccc(C(=O)O)cc1	-23	-3	-10
C[C@H]1CN([C@@H](C)CO)C(=O)Cc2cc(NC(=O)Nc3ccccc3)ccc2O[C@H]1CN(C)Cc1ccc(Oc2ccccc2)cc1	-11	-4	54
Cc1ccc(S(=O)(=O)N(C)C[C@H]2Oc3c(NC(=O)CCCCCC(=O)Nc4ccccc4N)cccc3C(=O)N([C@H](C)CO)C[C@@H]2C)cc1	nt	1	?
CCOC(=O)COc1ccc2c(=O)c(-c3ccccc3OC)c(C(F)(F)F)oc2c1	nt	0	93*
CCNc1cc(N)[n+](CC)c2n[nH]c(N)c12	5	1	106*
Cc1sc2ncn(CC(=O)NCc3ccco3)c(=O)c2c1-c1ccccc1	nt	0	2
COc1ccc(NC(=O)N(C)C[C@H]2Oc3ccc(NS(C)(=O)=O)cc3C(=O)N([C@H](C)CO)C[C@@H]2C)cc1	3	2	12
Cc1ccc(S(=O)(=O)N(C)C[C@@H]2Oc3c(NC(=O)Nc4ccccc4)cccc3C(=O)N([C@@H](C)CO)C[C@@H]2C)cc1	107*	10	21
COc1ccc(S(=O)(=O)N(C)C[C@@H]2Oc3c(NC(=O)Nc4ccc5c(c4)OCO5)cccc3C(=O)N([C@@H](C)CO)C[C@@H]2C)cc1	17	-25	-4
CCn1c(SCC(=O)Nc2cccc(OC)c2)nnc1-c1ccc(Br)cc1	nt	-3	2
C[C@@H]1CCCCO[C@H](CN(C)Cc2ccncc2)[C@@H](C)CN([C@H](C)CO)C(=O)c2cc(NC(=O)Nc3ccc(F)cc3)ccc2O1	nt	-11	12
C[C@H](CO)N1C[C@H](C)[C@H](CN(C)Cc2ccc(C(F)(F)F)cc2)Oc2ccc(NS(=O)(=O)c3ccc(F)cc3)cc2CC1=O	nt	7	103*
Cc1cc2nc(-c3ccc(C)c(NC(=O)COc4ccc([N+](=O)[O-])cc4)c3)oc2cc1C	nt	6	94*
Cc1noc(C)c1NC(=O)Nc1ccc2c(c1)C(=O)N([C@H](C)CO)C[C@H](C)[C@H](CN(C)Cc1ccc(C(=O)Nc3ccccc3N)cc1)OCCCC[C@@H](C)O2	nt	-5	35
COc1ccc(CN(C)C[C@H]2OCCCC[C@@H](C)Oc3ccc(NC(=O)Nc4ccc(F)cc4)cc3C(=O)N([C@H](C)CO)C[C@@H]2C)cc1	28	-8	43
CN(C)S(=O)(=O)c1ccc(C(=O)NCc2cccnc2)cc1	nt	-11	17
COc1ccc(CN(C)C[C@H]2Oc3ccc(NS(=O)(=O)c4ccc(OC)cc4)cc3CC(=O)N([C@H](C)CO)C[C@H]2C)cc1	-12	8	16
CN(C)/C=C/C(=O)c1ccc2c(c1)CCC(C)(C)O2	51	9	121*
Cc1ccc(S(=O)(=O)N(C)C[C@H]2Oc3ccc(NC(=O)Nc4ccccc4)cc3C(=O)N([C@@H](C)CO)C[C@H]2C)cc1	5	36	15
SMILES	Hedgehog inh	MITF inhib	NOMO-1 viab
COc1ccc2c(=O)c(CC(=O)O)coc2c1	-39	-8	17
Cc1cc(C)cc(Sc2ccc3nnc(-c4ccccc4)n3n2)c1	67*	55	122*
Oc1cc(O)cc(/C=C/c2ccc(O)c(O)c2)c1	82*	94*	113*
COc1cc(C(Nc2ccccn2)c2cc(Cl)c3cccnc3c2O)cc(Br)c1O (configuration not stated)	nt	-3	48
C[C@H]1CN([C@@H](C)CO)C(=O)c2cccc(NC(=O)Nc3ccccc3)c2O[C@@H]1CN(C)Cc1ccc(Oc2ccccc2)cc1	-10	14	60
O=[N+]([O-])c1ccc(N2CCN(S(=O)(=O)c3ccc(Cl)s3)CC2)cc1NCc1ccco1	nt	-9	-14
C[C@@H]1CN([C@@H](C)CO)C(=O)Cc2cc(NS(=O)(=O)c3cn(C)cn3)ccc2O[C@@H]1CN(C)Cc1ccc(C(=O)O)cc1	1	-2	11
Cc1noc(C)c1CSc1nc2[nH]ncc2c(=O)n1-c1ccccc1	nt	15	108*
COc1ccc(Cn2c(-c3nonc3NC(C)=O)nc3ccccc32)cc1	nt	13	45
CCCCN(C(=O)c1ccccc1)C1CC2CCC(C1)N2C (configuration not stated)	-3	1	-3
COc1cc(O)c2c(=O)c(OC)c(-c3cc(O)c(OC)c(OC)c3)oc2c1	-14	-8	28
C[C@H]1CN([C@@H](C)CO)C(=O)c2cc(NC(=O)Nc3cccc4ccccc34)ccc2O[C@@H]1CN(C)C(=O)Nc1ccc(F)cc1	-18	7	-1
COC(=O)COc1ccc(NC(=O)c2ccc([N+](=O)[O-])c(C)c2)cc1	nt	-2	118*
C[C@@H]1CN([C@H](C)CO)C(=O)Cc2cc(NC(=O)C3CCCCC3)ccc2O[C@H]1CN(C)Cc1ccc(Cl)c(Cl)c1	-23	7	?
C[C@@H]1CCCCO[C@@H](CN(C)C(=O)Nc2ccc(C(F)(F)F)cc2)[C@@H](C)CN([C@H](C)CO)C(=O)c2cc(NS(=O)(=O)c3cccs3)ccc2O1	83*	25	114*
Cc1cc(C)c(NC(=O)CSc2nc(-c3ccccc3)c(-c3ccccc3)[nH]2)c(C)c1	nt	92*	101*
O=c1cc(CSc2cccc3cccnc23)c2ccc(O)cc2o1	7	-18	110*
Cc1cc(Br)ccc1NC(=O)C(=O)NCCCN1CCOCC1	nt	9	-15
C[C@@H]1CN([C@H](C)CO)C(=O)c2cc(NC(=O)CCN3CCOCC3)ccc2O[C@H]1CN(C)S(=O)(=O)c1ccccc1	-10	2	-6
COc1ccc(S(=O)(=O)Nc2cccc3c2O[C@H](CN(C)C(=O)Nc2ccc(F)cc2)[C@@H](C)CN([C@H](C)CO)C3=O)cc1	nt	23	12
S=C(NC1CCCCC1)Sc1ccc(Cl)cc1	36	10	122*
CC(=O)OC1/C=C(/C(=O)O)CC/C=C(/C)C(=O)/C=C\C1(C)C (configuration not stated)	65*	-11	120*
CC(=O)OCC1(C)CC2[C@]3(CO[C@@]24CCC2[C@@]5(C)CC[C@H](O[C@@H]6OC[C@@H](O)[C@H](O)[C@H]6O)[C@@](C)(CO)C5CC[C@@]2(C)[C@]4(C)C[C@H]3O)[C@@H](O)C1 (some centres not stated)	76*	7	123*
CC1=C2CCC(C(=O)O)=CC2C(C(C)C)CC1 (configuration not stated)	-24	-2	-1
COc1ccc(OC)c(NC(=O)COc2ccc3c(=O)c(Oc4ccccc4Br)coc3c2)c1	nt	95*	37

Screening data as filed in PubChem.
